Screening data as filed in PubChem BioAssay.
Cruzain Triton: blocks cruzain activity in presence of Triton detergent | purified cruzain, Z-FR-AMC fluorescence, 0.01% Triton | P25779 | 200,000 compounds, 0.43% hits | Potency, µM, inactives show max response, negative = inhibition, actives largely listed as inhibitors | AID 1478;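 further: plate controls were neutral wells for no effect and buffer without enzyme for full effect; nearly all actives have a fitted effect of over 40% in size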
Target sequence (P25779 123-467 limits assumed): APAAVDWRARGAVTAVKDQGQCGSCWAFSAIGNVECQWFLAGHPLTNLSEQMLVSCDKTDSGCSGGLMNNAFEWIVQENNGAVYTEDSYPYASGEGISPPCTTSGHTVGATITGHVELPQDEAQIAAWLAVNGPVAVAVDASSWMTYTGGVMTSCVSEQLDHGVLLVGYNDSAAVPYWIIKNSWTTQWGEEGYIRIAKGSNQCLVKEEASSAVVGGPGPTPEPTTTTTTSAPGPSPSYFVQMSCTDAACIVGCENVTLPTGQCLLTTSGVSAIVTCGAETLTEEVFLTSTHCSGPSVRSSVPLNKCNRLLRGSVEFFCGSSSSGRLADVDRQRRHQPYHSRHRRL
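Compounds were screened in titration against cruzain (1.5 nM) with 0.01% Triton X-100 to counter colloidal aggregation. Activity was the AMC fluorescence increase over 60 s after adding 2 uM Z-FR-AMC at pH 5.5.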
Cruzain inh noDet: cruzain (T. cruzi) inhibition without detergent; P25779; purified cruzain, Z-FR-AMC fluorescence, no detergent; Potency, µM, inactives show max response, negative = inhibition, actives largely listed as inhibitors; 200,000 compounds, 2.3% hits;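 further: plate controls were enzyme without inhibitor for no effect and buffer without enzyme for full effect; nearly all actives have a fitted effect of over 40% in size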
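Purified cruzain at 1.5 nM, pre-incubated 15 min with compound at room temperature in 100 mM sodium acetate pH 5.5, 5 mM DTT, 0.00005% Triton X-100. Reaction started with 2 uM Z-FR-AMC; AMC fluorescence increase over 60 s gives rate.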
* marks the source's active call; other numbers are inactive results; ? = inconclusive; ! = not active in a repeat. An excerpt weighted towards active compounds, which were near 2.6% of everything screened. The call rests on the fitted dose curve; in most records, active means well fitted curve in the direction sought with a large enough effect; inconclusive means small, poorly fitted or top-dose-only effect, or another doubt; inactive means no such curve, though single readings can be large; an effect the other way counts as inactive or inconclusive. Potency means the concentration at half of the fitted maximal effect.

SMILES	Cruzain Triton	Cruzain inh noDet
CCCCS(=O)(=O)c1nc(-c2ccc(Br)cc2)cc(-c2ccccc2)c1C#N	4%	?
CC1CCn2c(nc3cc(C(=O)NCCc4ccccc4)ccc32)C1 (configuration not stated)	3%	-16%
Cn1cccc1C(=O)N1CCC2(CC1)CCN(c1ccncc1)CC2	1%	-4%
COC(=O)c1cc2oc3ccccc3c2n1CC(=O)Nc1ccc(C)cc1C	-2%	4%
CCOC(=O)CSc1nc(-c2ccc(OC)cc2)cc(C(F)(F)F)c1C#N	-3%	-3%
C[C@]12CC[C@H]3c4ccc(O)cc4CC[C@@H]3[C@H]1CC[C@@H]2OP(=O)(O)O	3%	9%
Cc1cc(-c2ccc(N=Nc3ccc4c(S(=O)(=O)O)cc(S(=O)(=O)O)c(N)c4c3O)c(C)c2)ccc1N=Nc1ccc2c(S(=O)(=O)O)cc(S(=O)(=O)O)c(N)c2c1O	28µM*	?
CC1=C(/C=C/C(C)=C/C=C/C(C)=C/C(=O)Nc2ccc(O)cc2)C(C)(C)CCC1	-5%	16µM*!
C[C@@]12C[C@H](O)C3[C@H](CCC4=CC(=O)CC[C@]43C)[C@H]1CC[C@@H]2c1csc(-c2ccccc2)n1 (some centres not stated)	2%	-7%
Cc1ccc(NC(=O)C2CCN(S(=O)(=O)c3ccc4c(c3)CCCC(=O)N4)CC2)c(Cl)c1	-3%	-3%
c1ccc(-n2cnnc2SCc2nc3ccccc3s2)cc1	-5%	10µM*
CC(=O)c1ccc(NC(=O)CSc2nc(=O)n(Cc3ccncc3)c3c2CCC3)cc1	0%	0%
Oc1cccc(Nc2nc(NCC3CCCO3)c3ccccc3n2)c1 (configuration not stated)	18µM*	13µM*
O=[N+]([O-])c1cccc(S(=O)(=O)c2ccc(N3CCCCC3)c([N+](=O)[O-])c2)c1	-7%	?
COCCNC(=O)c1cccc(-n2c(C)nc3cccnc32)c1	0%	3%
O=C(N/N=C/C(Br)=C/c1ccccc1)c1n[nH]c2c1CCC2	-7%	16µM*
COc1cc2c(cc1OC)C(c1ccc(F)cc1)N(c1ccc(F)cc1)C(=O)C2 (configuration not stated)	1%	-6%
COc1ccc2oc(=O)cc(CN3CCN(c4ccc(F)cc4)CC3)c2c1	-2%	-29%
Cc1ccc(-c2nn(CC(=O)NC3CCCCC3)c3c2cnc2ccc(F)cc23)cc1C	1%	7%
Cc1cc(C)n(-c2nc3cc(Cl)c(Cl)cc3nc2Nc2c(C)cccc2C)n1	0%	2%
Cc1cccc(NC(=O)/C(C#N)=C/c2ccc(C)o2)c1	-9%	2%
CCOC(=O)C1CCN(C(=O)c2ccc3c(c2)sc2nc(-c4ccccc4)cn23)CC1	-1%	7%
COc1ccc(-n2cc(-c3ccccc3)c3c(NC4CCCC4)ncnc32)cc1	-1%	4%
COC(=O)CSc1nnc([C@H](Cc2ccccc2)NC(=O)OC(C)(C)C)o1	0%	4%
Cc1cc2c(c3oc(=O)c4ccccc4c13)CN(Cc1ccc(F)cc1)CO2	-4%	-21%
SMILES	Cruzain Triton	Cruzain inh noDet
CCCCCOc1ccc(N2C(=O)CC(N(O)c3ccccc3)C2=O)cc1 (configuration not stated)	-1%	25µM*
Cc1ccc(-c2ccc(C(=O)NCc3ccc(Cl)cc3)o2)c2ccccc12	?	25µM*
CC(C)CO[C@H](c1ccc2c(c1)OCO2)[C@H](C)Br	3%	-5%
COc1cccc(CN2C(=O)CN(C3CCCCC3)C(=O)C2c2ccc(OC)c(OC)c2)c1 (configuration not stated)	3%	-12%
COc1ccc(-c2nc3n(n2)C(c2ccc(OC)c(OC)c2)C(C(=O)Nc2cccnc2)=C(C)N3)cc1 (configuration not stated)	1%	-3%
CCCCC(CC)CNC(=O)CN(C)S(=O)(=O)c1ccc2c(c1)c(=O)n(C)c(=O)n2C (configuration not stated)	2%	8%
Cc1ccc(NC(=S)NC(NC(=O)c2ccco2)C(Cl)(Cl)Cl)cc1 (configuration not stated)	4.5µM*	15%
Cc1ccc(Nc2sc(C(=O)c3ccccc3)c(N)c2C(=O)NC(C)C)cc1	-3%	9%
CCn1c(CCNC(=O)c2ccc(OC)c(OC)c2)nc2ccccc21	-3%	-1%
CCOc1ccc2nc(NC(=O)CS(=O)(=O)c3ccc(C)cc3)sc2c1	-8%	?
Nc1c(C(=O)c2ccccc2)sc2snc(SCC(=O)c3ccccc3)c12	-28%	13µM*
O=c1cc(CN2CCN(c3ccccc3F)CC2)c2cc(O)c(-c3ccccc3)cc2o1	-3%	7.9µM*
CCc1ccc(NC(=O)CC2C(=O)N(c3cccc(OC)c3)C(=O)N2Cc2ccco2)cc1 (configuration not stated)	-6%	10%
CCc1ccc(C(=O)COC(=O)c2cccc(N3C(=O)c4c(C)nc5ccccc5c4C3=O)c2)cc1	4%	6.3µM*
CCc1ccc(C(=O)c2cn(CC(=O)Nc3ccc(C)c(C)c3)c3ccccc3c2=O)cc1	0%	8%
CCOC(=O)N1CCN(C(=O)CS(=O)(=O)c2cn(Cc3ccccc3C)c3ccccc23)CC1	1%	-4%
COc1cccc(-c2csc(-c3c(N)c(C(=O)c4ccccc4)n4ccccc34)n2)c1	-3%	7.9µM*
O=c1c(CCc2ccccc2)nc2cncnc2n1-c1ccccc1	-9%	-2%
CC1CCCN(c2ccc(C(=O)OCn3nnc4ccccc4c3=O)cc2[N+](=O)[O-])C1 (configuration not stated)	-3%	?
Cc1ccc(C)c(CN2C(=O)c3ccccc3S(=O)(=O)c3ccc(C(=O)Nc4cc(F)ccc4F)cc32)c1	-2%	16µM*
C=CCOC(=O)/C(=C\C=C\c1ccccc1)NC(=O)c1ccccc1	14µM*	?
CCOc1ccc(N2C(=O)C3C(C2=O)C3(c2ccccc2)c2ccccc2)cc1 (configuration not stated)	-5%	-10%
COc1ccc(/C=N/NC(=S)Nc2ccccc2[N+](=O)[O-])cc1O	-8%	-9%
O=C(COc1ccc(Cl)cc1)Nc1cc(S(=O)(=O)N2CCCCC2)ccc1N1CCCCC1	-2%	16µM*
CCCCn1c(SCC(=O)NCc2ccco2)nc2c(sc3ccccc32)c1=O	-2%	10µM*
SMILES	Cruzain Triton	Cruzain inh noDet
COc1ccc(-n2nc3c(N4CCC(C(=O)NCc5cccc(F)c5)CC4)nnc(C)c3c2C)cc1	-22%	?
CCOc1ccc(-n2nc3ccc(NC(=O)c4ccc(-c5cccc(Cl)c5)o4)cc3n2)cc1	-1%	3%
CCN(CC)S(=O)(=O)c1ccc2c(c1)c(=O)c(C(=O)NCc1ccc(Cl)cc1)cn2C	-3%	-19%
COc1ccc(/C=C/C(=O)Nc2ccc(Cl)cc2Cl)cc1	-1%	4%
COc1cc2oc(=O)cc(-c3cccc(-c4ccc(C(F)(F)F)cc4)c3)c2c(OC)c1OC	0%	-24%
CCc1ccccc1Nc1sc(C(=O)c2ccccc2)c(N)c1S(=O)(=O)c1ccccc1	-4%	6.3µM*
Cc1ccc2nc(/C(C#N)=C\c3cc(C)n(-c4cccc([N+](=O)[O-])c4)c3C)[nH]c2c1	4%	25µM*
O=C(Cn1c(=O)n(-c2ccc(F)c(Cl)c2)c(=O)c2sc3ccccc3c21)NC1CCCCC1	0%	-8%
Cc1ccc(Cl)cc1NC(=O)Cn1c(=O)n(Cc2ccc(C(=O)NCc3ccc4c(c3)OCO4)cc2)c(=O)c2ccccc21	-2%	-22%
CCc1nnc2c3ccccc3nc(Nc3ccc(C(C)=O)cc3)n12	-2%	6%
CCc1nn(-c2cc(Oc3ccccc3)nc(-c3ccccc3)n2)c(N)c1C#N	-6%	3.2µM*
CCC(=O)Nc1nnc(CSCc2ccc(F)cc2)s1	-1%	0%
Cc1ccccc1Nc1nc(=O)c2cc([N+](=O)[O-])ccc2s1	-1%	-18%
COc1cccc(-n2c(-c3ccc(Cl)cc3)cc3c2CC(C)(C)CC3=O)c1	-1%	9%
